Test systems include BT-549 breast; MDA-MB-435 melanoma; SW-620 colon; MCF7 breast; HCT-116 colon; HCC-2998 colon; KM12 colon.
What all share (assay): NCI-60 one-dose screen, 48 h (100 = growth as untreated, 0 = no growth, -100 = all killed)
Holding throughout (details): 10 µM unless noted

SMILES strings stand for the structures. About 83,000 compounds went through this panel and 20% of them were active in at least one assay; those are over-represented in the sample as a whole.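 Testing used 96-well plates and a 48-hour single-concentration exposure. Example: -40 means 40% of the starting cells died.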 Values without a mark were called inactive. The source made the active and inactive calls. How the source made its calls: active means growth percent below 10; inactive means the rest.

Consider `CCCc1c(OC(=O)c2ccccc2)nc2[nH]c(=O)sc2c1C`, for which the growth in the experiment on BT-549 breast is 95.1%; in the experiment on MDA-MB-435 melanoma, 103%; with SW-620 colon it was 95.3%; in the experiment with MCF7 breast it was 92.9%; in the experiment on HCT-116 colon, 98%; with HCC-2998 colon, 93.5%. Also, in the experiment with KM12 colon, the growth was 101%.
Consider `COc1ccc(-c2ccc(-c3ccc(C(=N)N)cc3)s2)cc1Cl`, for which the growth in the experiment with BT-549 breast is 93.7%; in the experiment on MDA-MB-435 melanoma, -65.2% (active); in the experiment with SW-620 colon it was -71.9% (active); in the experiment on MCF7 breast it was -65.5% (active); with HCT-116 colon, -52.8% (active); with HCC-2998 colon it was -37.8% (active). For the same compound, in the experiment with KM12 colon, the growth was -73.2% (active).
Consider `CC(=O)Oc1ccc(N2C(=O)C(Cl)=C(Nc3cccc(C(F)(F)F)c3)C2=O)cc1`, for which the growth was 85.8% with BT-549 breast; 97.5% in the experiment with MDA-MB-435 melanoma; 99.1% in the experiment on SW-620 colon; 92.8% with MCF7 breast; 91% in the experiment with HCT-116 colon; 104% with HCC-2998 colon. For the same compound, the growth with KM12 colon was 96.3%.
Regarding `Clc1ccc2c(NC3CCC(N4CCOCC4)CC3)ccnc2c1` (configuration not stated), the growth with BT-549 breast was 67.4%; with MDA-MB-435 melanoma, 86.3%; in the experiment with SW-620 colon it was 85.4%; in the experiment with MCF7 breast it was 63.7%; with HCT-116 colon, 47%; in the experiment on HCC-2998 colon, 77.8%. The growth in the experiment on KM12 colon is 96.4%.
`Cc1[nH]c(=O)[nH]c(=O)c1Br`: the growth in the experiment with BT-549 breast is 108%; with MDA-MB-435 melanoma it was 102%; in the experiment with SW-620 colon, 102%; in the experiment with MCF7 breast, 95.6%; with HCT-116 colon it was 106%; in the experiment on HCC-2998 colon, 87.8%. In the experiment on KM12 colon, the growth is 108%.
For the compound `Cn1cc(-c2csc(-c3cn(C(=O)OC(C)(C)C)c4ccc(Br)cc34)n2)c2ccnc(Cl)c21`, the growth in the experiment with BT-549 breast was 63.9%; with MDA-MB-435 melanoma, 63.7%; in the experiment with SW-620 colon it was 75.8%; in the experiment with MCF7 breast it was 82.8%; in the experiment with HCT-116 colon it was 64.7%; with HCC-2998 colon, 95%. The growth with KM12 colon was 90.4%.
As for `NNc1nc(-c2cccnc2)nc2c1sc(=S)n2-c1ccccc1`, the growth in the experiment on BT-549 breast was 72.7%; in the experiment with MDA-MB-435 melanoma it was 112%; in the experiment with SW-620 colon it was 102%; with MCF7 breast it was 92.5%; in the experiment with HCT-116 colon, 76.4%; in the experiment on HCC-2998 colon it was 108%. Also, the growth with KM12 colon was 102%.
`O=C(CN1C(=O)NC2NC(=O)NC21)N/N=C/c1ccccc1[N+](=O)[O-]` (configuration not stated): the growth in the experiment with BT-549 breast is 97.9%; with MDA-MB-435 melanoma it was 104%; in the experiment on SW-620 colon, 105%; in the experiment with MCF7 breast, 85.1%; with HCT-116 colon it was 107%; in the experiment with HCC-2998 colon, 118%. In the experiment with KM12 colon, the growth is 104%.
With `CCOC(=O)c1cc(C(=O)c2cc(OC)c(OC)c(OC)c2)n2ncccc12`, the growth with BT-549 breast was 37%; in the experiment with MDA-MB-435 melanoma, -57.2% (active); in the experiment with SW-620 colon, 33.6%; in the experiment on MCF7 breast, 19.7%; in the experiment with HCT-116 colon, 11.8%; in the experiment with HCC-2998 colon it was 28.3%. Also, in the experiment on KM12 colon, the growth is 20.8%.
On to `COc1ccc(Nc2nc(-c3cc(O)c(C)c(C)c3O)cs2)cc1`, for which the growth was 79.1% in the experiment on BT-549 breast; 7.82% (active) in the experiment on MDA-MB-435 melanoma; 70.6% in the experiment on SW-620 colon; 47.1% in the experiment on MCF7 breast; 82.5% in the experiment on HCT-116 colon; 110% with HCC-2998 colon. The growth in the experiment on KM12 colon is 23.7%.
With `CCc1ccc(CCCC(=O)O)cc1`, the growth in the experiment on BT-549 breast is 101%; with MDA-MB-435 melanoma, 103%; in the experiment with SW-620 colon, 108%; with MCF7 breast, 93.6%; with HCT-116 colon it was 98.1%; with HCC-2998 colon, 117%. For the same compound, the growth in the experiment on KM12 colon was 106%.
Regarding `O=S(=O)(c1ccccc1)n1cc2c(c1)-c1nc(Nc3ncccn3)sc1CC2`, the growth in the experiment on BT-549 breast was 63.8%; in the experiment with MDA-MB-435 melanoma, 61.5%; with SW-620 colon, 65.1%; with MCF7 breast, 49.5%; in the experiment on HCT-116 colon it was 23.1%; with HCC-2998 colon, 85%. Further, the growth in the experiment on KM12 colon is 82.8%.
Regarding `C=CC(=O)N1CCN(c2cccc(Oc3nccc(Nc4nnc(-c5ccc(Br)cc5)s4)n3)c2)CC1`, the growth in the experiment with BT-549 breast is 67.1%; in the experiment with MDA-MB-435 melanoma it was -5.55% (active); in the experiment with SW-620 colon it was 35.2%; in the experiment on MCF7 breast it was 35.9%; in the experiment with HCT-116 colon, 58.4%; in the experiment with HCC-2998 colon, 89.9%. Moreover, the growth in the experiment with KM12 colon was 43.8%.
As for `COc1ccc2c(c1)c(-c1nc(-c3c[nH]c4ccncc34)cs1)cn2C`, the growth in the experiment on BT-549 breast was 77.3%; with MDA-MB-435 melanoma, -92.3% (active); in the experiment with SW-620 colon, -63.9% (active); in the experiment on MCF7 breast, -68.9% (active); with HCT-116 colon, -88.3% (active); in the experiment with HCC-2998 colon, -73.5% (active). Further, in the experiment with KM12 colon, the growth was -88.9% (active).
`CC1OC(n2c3ccccc3c3c4c(c5c6ccccc6[nH]c5c32)C(=O)N(CCN2CCCC2)C4=O)CC(O)C1O` (configuration not stated): the growth in the experiment with BT-549 breast was 65.6%; in the experiment on MDA-MB-435 melanoma, 41.8%; in the experiment on SW-620 colon, 17.7%; in the experiment on MCF7 breast, 9.93% (active); with HCT-116 colon, 25.8%; with HCC-2998 colon, 22%. For the same compound, in the experiment on KM12 colon, the growth was 26.3%.
As to `Cc1ccc(Nc2cc(N)nc(N)n2)cc1Cl`, the growth was 101% in the experiment on BT-549 breast; 98.9% in the experiment on MDA-MB-435 melanoma; 112% in the experiment with SW-620 colon; 74.7% in the experiment on MCF7 breast; 81% with HCT-116 colon; 100% with HCC-2998 colon. The growth with KM12 colon is 93%.
